# Source: PubChem BioAssay (NCI)
# Compounds without any hit were thinned out: in the full panel of roughly 79,000, 15% have a hit. A number with no mark means an inactive call. Calls of active or inactive are those of the source. Cut-off read from the data, not from the text of the source: active = growth inhibition above about 70%; inactive = the rest.
# Assays:
# [1] = NCI Yeast Anticancer Drug Screen. Data for the rad50 strain (AID 155);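 note: 0% = growth of vehicle-only cultures of the same strain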; details: S. cerevisiae rad50 strain growth inhibition; at 50.0 µM; hits give high values
# Summary of the method: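 Cells are treated with compound, grown, and their growth is then scored against vehicle-only cultures of the same repair-deficient yeast strain.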
# [2] = NCI Yeast Anticancer Drug Screen. Data for the mec2-1 strain (AID 157); details: S. cerevisiae mec2-1 strain, at 50.0 µM, hits give high values
# Summary of the method: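 Yeast mec2-1 mutant treated with compound. Readout: growth inhibition vs vehicle controls.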
# [3] = NCI Yeast Anticancer Drug Screen. Data for the sgs1 mgt1 strain (AID 161);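 note: 0% = growth of cultures given vehicle only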; details: S. cerevisiae sgs1 mgt1 strain, at 50.0 µM, hits give high values
# Summary of the method: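 Read-out: growth inhibition vs vehicle controls. Cells: mutant yeast strain deficient in DNA damage repair.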
# [4] = NCI Yeast Anticancer Drug Screen. Data for the cln2 rad14 strain (AID 165);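 note: 0% = growth equal to vehicle treated cultures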; details: S. cerevisiae cln2 rad14 strain, at 50.0 µM, hits give high values
# Summary of the method: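 cln2 rad14 yeast strain; compound exposure; growth inhibition read vs vehicle controls.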
# [5] = NCI Yeast Anticancer Drug Screen. Data for the bub3 strain (AID 167); details: S. cerevisiae bub3 mutant strain, at 50.0 µM, hits give high values
# Summary of the method: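 Part of a panel of yeast mutants defective in DNA damage repair or cell cycle regulation. Each strain is grown with compound, and inhibition is calculated relative to solvent-treated cultures.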
# [6] = NCI Yeast Anticancer Drug Screen. Data for the mlh1 rad18 strain (AID 175); details: S. cerevisiae mlh1 rad18 strain growth inhibition; at 50.0 µM; hits give high values
# Summary of the method: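 Yeast w/ defined DNA-repair lesions; compound exposure; growth vs vehicle controls → % inhibition.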
SMILES,growth inhibition [1],growth inhibition [2],growth inhibition [3],growth inhibition [4],growth inhibition [5],growth inhibition [6]
CN(/N=C/c1ccccn1)C1=NCCCCN1,-33.5%,3.15%,-23.1%,22.2%,8.9%,-8.65%
COC(=O)CCBr,-19.8%,8.15%,28.8%,-18.2%,-1.9%,3.5%
C=CCc1cccc(C)c1O,18.9%,-16.1%,20.4%,13.6%,-2.6%,20.3%
Cc1ccc(S(=O)(=O)OC2C(C)OCOC3COCOC32)cc1 (configuration not stated),-6.3%,-6.45%,5.4%,-13.7%,2.65%,-9.85%
COC(=O)/C=C(\S/C=C(/c1ccccc1)N1CCn2c(C(=O)c3ccccc3)c(C(=O)OC)c(C(=O)OC)c21)C(=O)OC,27.4%,32.6%,43.8%,11.4%,54.1%,15.2%
NS(=O)(=O)c1cc2c(cc1Cl)NC(C(=O)NNC(=O)c1ccncc1)=NS2(=O)=O,-1.6%,-16.5%,-4.8%,1.3%,-11.9%,-20.4%
CN(C)NC1=C([N+](=O)[O-])C=NN(c2ccccc2)C1,15%,-1.15%,13.4%,19.4%,22.1%,51.6%
CC(C)(C)OC(=O)N[C@H]1CCN(C2CCCCC2)C1=O,-34.9%,-10.1%,-22.1%,7.75%,-6.4%,-62.5%
COC(=O)C(O)C(O)C(O)C(O)C(=O)OC (configuration not stated),2.2%,17.4%,10.8%,-5.65%,11.2%,13.3%
O=C(N/N=C\c1ccc(Cl)cc1)Nc1ccc2ccccc2c1,2.9%,11.1%,4.35%,12.9%,20%,29.1%
CCOC(=O)c1c(OC)c(-c2ccccc2)c(=O)n2c3ccccc3n(C)c12,18.2%,9.05%,-0.2%,-4.1%,-1.1%,9.9%
S=C1N(c2ccc(Br)cc2)C2=Nc3ccccc3SC(=C2N=Nc2ccccc2)N1c1ccc(Cl)cc1,-13.6%,20.9%,-8.8%,14.5%,-1.15%,-3%
CN(C)c1nc(=S)c2cn[nH]c2[nH]1,0.1%,0%,-3.7%,-21.8%,6%,-1.2%
O=C(CC(=O)c1ccc(Cl)cc1)c1ccc(Cl)cc1,12.9%,14.5%,-3.95%,0.35%,8.9%,4.45%
CCOc1c(OC)cc(-c2nnc(SCCN(CC)CC)o2)cc1OC,11.4%,0.35%,7.1%,16.7%,0.15%,-7.05%
OC1OCC(COc2ccc(Cl)cc2)OC1O (configuration not stated),-17.6%,-9.05%,-12.2%,1.25%,-36.7%,18.9%
Cc1ccc(S(=O)(=O)N/N=C2\CC[C@H]3[C@@H]4CC=C5C[C@@H](O)CC[C@]5(C)[C@H]4CC[C@]23C)cc1,95.3% (active),95.3% (active),76.3% (active),97% (active),90.6% (active),96% (active)
O=C1c2c(-c3ccccc3)ccc(-c3ccccc3)c2C(=O)c2c(-c3ccccc3)ccc(-c3ccccc3)c21,-4.4%,-3.4%,2.3%,-6.8%,-2.6%,-13.6%
CC1(C)OC(CP(=O)(c2ccccc2)c2ccccc2)C(CP(=O)(c2ccccc2)c2ccccc2)O1 (configuration not stated),23.1%,13.1%,15.4%,18.2%,-2.2%,13.2%
CCN(CC)CCCNc1c2ccccc2nc2ccccc12,13.7%,22.8%,9.2%,51.6%,-8.1%,7%
CNC(=S)N(C)c1ccccc1,0.6%,-9.85%,-15.9%,-57.4%,8.05%,-23.3%

SMILES,growth inhibition [1],growth inhibition [2],growth inhibition [3],growth inhibition [4],growth inhibition [5],growth inhibition [6]
CCOC(OCC)C(N)C(=O)O (configuration not stated),6%,23.7%,1.4%,-19.3%,10.8%,-15%
CC1(C)S/C(=C\c2ccccc2)c2nc3ccccc3c(=O)n21,-6.8%,-7.2%,-16.1%,2.3%,-0.4%,-21.4%
CCc1ccccc1NC(C)=O,-4.75%,-16.4%,-8.7%,-5.2%,0.25%,-12.7%
Cc1c(-c2ccccc2)nnn1-c1ccc(F)c(Cl)c1,-16.4%,-27.1%,-8.75%,-10.4%,6.95%,-12.4%
CCCOCC(O)CNCCNCC(O)COCCC (configuration not stated),4.1%,-2.7%,8.15%,-34.5%,-3.65%,7.3%
CCOC(=O)Cc1nc2sc3c(c2c(=O)[nH]1)CCCC3,10.4%,1.8%,22.4%,-0.9%,3.9%,17.2%
CC(C)CCCC(C)C1CCC2C3CCC4CC(N5CCCCC5)CCC4(C)C3CCC12C (configuration not stated),5.5%,-9.6%,-16.1%,-20.8%,4.55%,17.1%
c1ccn2c(CCc3nnc4ccccn34)nnc2c1,-1.75%,-8.4%,-6.35%,-18.3%,-1.9%,-13.1%
COc1cc(-c2c3c(cc4c2OCO4)CC(O)C(C(=O)O)C3)cc(OC)c1OC (configuration not stated),40.9%,-2.6%,0.4%,15.1%,1.75%,5.6%
[N-]=[N+]=Nc1ncnc2c1sc(=S)n2-c1ccccc1,-6.65%,21.1%,-24.1%,3.6%,15.8%,-2.4%
O=c1[nH]nc(Cc2ccc(Cl)cc2)n1CCO,8.2%,5.95%,19.6%,3.75%,5.85%,-21.1%
COC(=O)C1CCC(=O)N1CN(C(C)=O)c1cc(OC)ccc1OC (configuration not stated),14.9%,-0.05%,2.85%,6.45%,-5.15%,-50.1%
CCN(CC)CCN(C)C(O)(C(=O)c1ccccc1)C1CCCC1 (configuration not stated),8.9%,15.2%,2.3%,-4.35%,0.45%,32%
Cc1cc2nc(N3CCCCC3)n(C3OC(CO)C(O)C3O)c2cc1C (configuration not stated),11%,10.2%,-0.45%,10.7%,-8.75%,13.8%
Cc1oc2nc(N(C)C)nc(Cl)c2c1C,7.15%,5.8%,8.25%,12.5%,22.1%,-15%
C=C(CN(CC)CC)C1(c2ccccc2)CC2(CCCC2)C(=O)O1 (configuration not stated),20.9%,23.9%,1.15%,3.6%,10.2%,5.65%
Cc1nccc2scc(S(=O)(=O)O)c12,22.6%,10.5%,12.1%,-12.8%,-13.7%,22.7%
COc1ccc(Br)cc1/C=N/N=C/c1cc(Br)ccc1OC,-0.2%,-21.6%,1.5%,20.9%,21.5%,23.4%
C/C(Nc1ccc(Cl)cc1)=C1/CCOC1=O,19.1%,5.7%,35.5%,13.1%,11.7%,-24.9%
CC(C)(C)NC(=O)C12C3C4C1C1C2C3C41C(=O)NC(C)(C)C (configuration not stated),-19.3%,-9%,-15.9%,-39.7%,-26.1%,-19.5%
CCOC(=O)c1c(C)csc1NC(=O)CSCC(=O)OC,10.2%,-4%,30.5%,19.9%,41%,31.6%
